Results from PubChem BioAssay (NCATS).
Inconclusive results are not listed. Active and inactive are the calls of the source. Calls come from the whole dose curve; as a rule, active = well fitted inhibition curve with a large enough effect; inconclusive = small, poorly fitted or top-dose-only effect; inactive = flat fitted curve, though single readings scatter. Where a SMILES comes first, the peptide text is derived from it.

biological target: Calcium and integrin-binding protein 1 (Homo sapiens) (UniProt Q99828); experiment: Primary qHTS for Identification of Calcium Integrin Binding Protein 1 (CIB1) Competitor (AID 1508620); conditions: CIB1-GST / FITC-alphaIIb peptide fluorescence polarization; series mostly up to 57.7 µM; activity change, negative = inhibition: at the top concentration; note: top concentration of the series differs between compounds
Sequence (Q99828 whole entry, looked up): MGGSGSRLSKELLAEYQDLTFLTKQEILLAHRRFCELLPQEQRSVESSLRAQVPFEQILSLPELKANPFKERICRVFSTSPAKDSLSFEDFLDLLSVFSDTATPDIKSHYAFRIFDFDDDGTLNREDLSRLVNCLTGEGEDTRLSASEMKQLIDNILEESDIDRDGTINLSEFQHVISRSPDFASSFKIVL
In short: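 Fluorescence polarization competition: GST-tagged CIB1 (1 uM final) preincubated with compound 15 min at room temperature, then FITC-labelled alphaIIb peptide (100 nM final) added. After 15 min at room temperature, polarization read at Ex 480/Em 540.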
% is set by controls: 0 for no effect and ±100 for the full control effect.

Row | Compound | activity change, negative = inhibition | Potency
1 | COc1c(C)c2c(c(O)c1C/C=C(\C)CC/C=C(\C)CCC(=O)O)C(=O)OC2 | -1.96% (inactive) | –
2 | CN(NC(=O)CC(=O)NN(C)C(=S)c1ccccc1)C(=S)c1ccccc1 | -23.8% (inactive) | –
3 | CCOc1nc2cccc(C(=O)O)c2n1Cc1ccc(-c2ccccc2-c2noc(=O)[nH]2)cc1 | -14.5% [at 114 µM] (inactive) | –
4 | C/C1=C\C[C@H](O[C@@H]2O[C@H](CO)[C@@H](O)[C@H](O)[C@H]2O)/C(C)=C/[C@H]2OC(=O)[C@H](C)[C@@H]2CC1 | -2.97% (inactive) | –
5 | CC1=CC[C@]2(C(=O)O[C@@H]3O[C@H](CO[C@@H]4O[C@H](CO)[C@@H](O[C@@H]5O[C@@H](C)[C@H](O)[C@@H](O)[C@H]5O)[C@H](O)[C@H]4O)[C@@H](O)[C@H](O)[C@H]3O)CC[C@]3(C)C(CCC4[C@@]5(C)C[C@@H](O)[C@H](O)[C@@](C)(CO)C5CC[C@]43C)C2C1C (stereo not given in full) | -0.144% [at 30.2 µM] (inactive) | –
6 | CCOC(=O)[C@H](CCc1ccccc1)N[C@@H](C)C(=O)N1C2CCCCC2C[C@H]1C(=O)O (stereo not given in full) | -1.92% [at 114 µM] (inactive) | –
7 | CC(C(=O)O)C1CCC2(C)C3C(=O)C=C4C(CCC(=O)C4(C)C)C3(C)CCC12C (stereo not given) | 1.56% (inactive) | –
8 | CC(O)C(O)/C=C/C=C/C(=O)O[C@@H]1C=C2COC(=O)[C@]2(O)[C@@]2(C)CCCC(C)(C)C12 (stereo not given in full) | 2.57% (inactive) | –
9 | C[C@@H]1C[C@H]2[C@@H]3CCC4=CC(=O)C=C[C@]4(C)[C@@]3(F)[C@@H](O)C[C@]2(C)[C@@]1(O)C(=O)COP(=O)(O)O | 2.23% [at 114 µM] (inactive) | –
10 | CCOC(=O)c1ccc(N(C)c2csc(-c3ccccc3)n2)cc1 | 0.302% [at 114 µM] (inactive) | –
11 | COC(=O)C1=CO[C@@H](O[C@@H]2O[C@H](COC(=O)/C=C/c3cc(OC)c(O)c(OC)c3)[C@@H](O)[C@H](O)[C@H]2O)[C@@H]2C(CO)=CC[C@H]12 | 0.0968% [at 30.2 µM] (inactive) | –
12 | COC(=O)C[C@@H]1C(C(=O)O)=CO[C@@H](O[C@@H]2O[C@H](CO)[C@@H](O)[C@H](O)[C@H]2O)/C1=C\COC(=O)/C=C\c1ccccc1 | 0.766% (inactive) | –
13 | CCC(CCO[C@@H]1O[C@H](CO[C@H]2OC[C@](O)(CO)[C@H]2O)[C@@H](O)[C@H](O)[C@H]1O)C(C)(C)O (stereo not given in full) | 5.23% (inactive) | –
14 | CC1C/C=C/C=C\CCCCC(O)C/C=C/C(=O)O1 (stereo not given) | -1.69% [at 114 µM] (inactive) | –
15 | C/C=C(\C)C(=O)O[C@@H]1CC2[C@@H](CC=C3C[C@@H](O[C@H]4C[C@H](OC)[C@H](O[C@H]5C[C@H](OC)[C@H](O[C@H]6C[C@H](OC)[C@H](O[C@H]7C[C@@H](OC)[C@H](O[C@@H]8O[C@H](CO)[C@@H](O)[C@H](O)[C@H]8O)[C@@H](C)O7)[C@@H](C)O6)[C@@H](C)O5)[C@@H](C)O4)CC[C@@]32C)[C@@]2(O)CC[C@H](C(C)=O)[C@@]12C (stereo not given in full) | 0.036% [at 12.4 µM] (inactive) | –
16 | CC1(CO)CC[C@]2(C(=O)O[C@@H]3O[C@H](CO)[C@@H](O)[C@H](O)[C@H]3O)CC[C@]3(C)C(=CCC4[C@@]5(C)CC[C@H](O[C@@H]6O[C@H](C(=O)O)[C@@H](O)[C@H](O)[C@H]6O)C(C)(C)C5CC[C@]43C)C2C1 (stereo not given in full) | 3.67% [at 30.2 µM] (inactive) | –
17 | CC(CCC1C(C(=O)O)=CC(=O)CC1(C)C)O[C@@H]1O[C@H](CO)[C@@H](O)[C@H](O)[C@H]1O (stereo not given in full) | 3.96% (inactive) | –
18 | COc1cccc(-n2nc(C(=O)O)cc2-c2ccc(C3CCCCC3)c(Cl)c2)c1 | -3.91% [at 114 µM] (inactive) | –
19 | CC1(C)CC[C@]2(C(=O)O)CC[C@]3(C)C(=CCC4[C@@]5(C)C[C@H](O)[C@H](O[C@@H]6OC[C@H](O)[C@H](O)[C@H]6O)[C@@](C)(CO)C5CC[C@]43C)[C@@H]2C1 (stereo not given in full) | 5.54% [at 30.2 µM] (inactive) | –
20 | C[C@@H]1O[C@@H](O[C@H]2[C@H](OC(=O)C34CCC5(C)C(=CCC6C7(C)CC(O)C(O[C@@H]8O[C@H](C(=O)O)[C@@H](O)[C@H](O)[C@H]8O)C(C)(C(=O)O)C7CCC65C)C3CC(C)(C)CC4O)O[C@H](C)[C@@H](O)[C@@H]2O)[C@H](O)[C@@H](O[C@@H]2OC[C@](O)(CO)[C@H]2O[C@@H]2O[C@H](CO)[C@@H](O)[C@H](O)[C@H]2O)[C@H]1O (stereo not given in full) | -1.08% [at 12.4 µM] (inactive) | –

Row | Compound | activity change, negative = inhibition | Potency
21 | N#Cc1ccnc(N2C(=O)CC[C@H]2C(=O)N(c2cncc(F)c2)[C@H](C(=O)NC2CC(F)(F)C2)c2ccccc2Cl)c1 | – | inactive
22 | CCC(C)C(=O)O[C@@H]1[C@@H](O)[C@@H](O[C@H]2O[C@H](CO)[C@@H](O)[C@H](O)[C@H]2O)O[C@H](CO)[C@H]1O (stereo not given in full) | 1.39% (inactive) | –
23 | C[C@@H]1O[C@@H](O[C@@H]2[C@@H](O)[C@H](O[C@@H]3[C@@H](O)[C@@H](O)[C@H](O[C@H]4[C@H](OC(=O)[C@]56CCC(C)(C)C[C@H]5C5=CCC7[C@@]8(C)C[C@H](O)[C@H](O[C@@H]9O[C@@H](C)[C@H](O)[C@@H](O)[C@H]9O)[C@@](C)(CO)C8CC[C@@]7(C)[C@]5(C)C[C@H]6O)O[C@H](C)[C@H](O)[C@@H]4O)O[C@H]3C)OC[C@H]2O)[C@H](O)[C@H](O)[C@H]1O (stereo not given in full) | 1.34% [at 12.4 µM] (inactive) | –
24 | C=C1CCC2[C@@](C)(C=O)CCC[C@]2(C)[C@H]1CC/C(C)=C/CO (stereo not given in full) | -6.52% [at 114 µM] (inactive) | –
25 | Cc1coc2c1CC1OC1(C)CCC1OC1(C)C2 (stereo not given) | 2.45% [at 114 µM] (inactive) | –
26 | O=C(Nc1cccnn1)N1CCC(=Cc2cccc(Oc3ccc(C(F)(F)F)cn3)c2)CC1 | – | inactive
27 | C=CC1(C)CC(OC(=O)C(=C)C(O)COC(C)=O)C(C(=C)C(=O)OC)C(O)C1C(=C)CO (stereo not given) | -3.86% (inactive) | –
28 | CN1CCC(c2c[nH]c3ccc(NC(=O)c4ccc(F)cc4)cc23)CC1 | 0.46% [at 114 µM] (inactive) | –
29 | CC/C=C/CC1=C(CCCCCCCC(=O)O)CCC1=O | -14.9% [at 114 µM] (inactive) | –
30 | CCOC(=O)c1ccnc(CNCC(=O)N(CC)CCN(C)C)c1 | -10.4% [at 114 µM] (inactive) | –
31 | COC1CCCC/C(C)=C/C2C=C(C)C(C)C3C(CC(C)C)NC(=O)C23C(=O)C1 (stereo not given) | -2.13% (inactive) | –
32 | O=C(CCO[C@@H]1O[C@H](CO)[C@@H](O)[C@H](O)[C@H]1O)c1ccc(O)cc1 | 4.38% (inactive) | –
33 | O=S(=O)(Nc1ccc(C(O)(C(F)(F)F)C(F)(F)F)cc1)c1cccs1 | 1.2% [at 114 µM] (inactive) | –
34 | COc1cc(/C=C/C(=O)O[C@H]2[C@H](O)[C@@H](CO)O[C@@]2(CO)O[C@H]2O[C@H](COC(=O)c3ccc(O)cc3)[C@@H](O)[C@H](O)[C@H]2O)cc(OC)c1OC | 5.12% [at 30.2 µM] (inactive) | –
35 | CC1=CC2(O)/C=C/C(C)(O)CC(O)/C=C/C(=O)OC23C(=O)NC(CC(C)C)C3C1C (stereo not given) | 1.02% (inactive) | –
36 | C[C@@H]1CC[C@H]2C(C)(C)[C@H](O)[C@H](O)C[C@]2(C)[C@@]12Cc1c(O)cc3c(c1O2)CNC3=O | 1.45% (inactive) | –
37 | COC(=O)C1=CO[C@@H](O[C@@H]2O[C@H](CO)[C@@H](O)[C@H](O)[C@H]2O)[C@@H]2[C@@H](C)[C@@H](O)C[C@H]12 | -4.6% (inactive) | –
38 | C[C@@H](O)[C@H](N)C(=O)N1CCC[C@H]1C(=O)N1CCC[C@H]1C(=O)N[C@H](C(N)=O)[C@@H](C)O (H-TPPT-NH2) | -1.24% [at 30.2 µM] (inactive) | –
39 | O=C(C1CC1)N1CC[C@@H](Cc2n[nH]c(=O)n2-c2ccc(-c3ccc4occc4c3)cc2)C1 | – | inactive
40 | C=C1CC2(C(=O)O)CC1CCC2C1(C)CCCC2(C)C(=O)OC(O)C21 (stereo not given) | 0.0111% (inactive) | –
